Results filed as inconclusive are left out. A structure can be active in one record and inactive in another. Activity calls are given as the source filed them. How the source made its calls, unless noted: active means hit-call score of the fitted dose curve at least 0.9, where 1 is the maximum; inactive means score below 0.9.
Assays:
[1] = target: Hypoxia-inducible factor 1-alpha (Homo sapiens) (UniProt Q16665); assay: ATG_HIF1a_CIS: Attagene CIS-FACTORIAL HepG2 Assay for human Hypoxia Inducible Factor 1 (HIF1A) (AID 2282951); conditions: HepG2 Attagene cis-factorial HIF1a reporter transcription; actives raise or lower the signal
How it was run: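 HepG2 cells transiently transfected with multiple cis-regulated reporter transcription units measure endogenous transcription factor activity. After 24 h exposure, reporter mRNA is quantified by RT-PCR with 6-FAM labelling, HpaI digestion and capillary electrophoresis. Bidirectional fitting against DMSO.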

[2] = target: Hepatocyte nuclear factor 6 (Homo sapiens) (UniProt Q9UBC0); assay: ATG_HNF6_CIS: Attagene CIS-FACTORIAL HepG2 Assay for human Hepatocyte Nuclear Factor 6 (HNF6) (AID 2282952); conditions: HepG2 Attagene cis-factorial HNF6 reporter transcription; actives raise or lower the signal
How it was run: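 Reporter mRNA induction or loss in HepG2 after 24 h exposure; transient cis-MRTU transfection; fragments quantified by capillary electrophoresis; bidirectional analysis, DMSO as negative control.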

[3] = target: Heat shock factor protein 1 (Homo sapiens) (UniProt Q00613); assay: ATG_HSE_CIS: Attagene CIS-FACTORIAL HepG2 Assay for human Heat Shock Transcription Factor 1 (HSE) (AID 2282953); conditions: HepG2 HSE cis-reporter, Attagene RNA transcription; actives raise or lower the signal
How it was run: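 Reporter mRNA induction in HepG2 is measured 24 h after dosing, using transiently transfected multiplexed cis-regulated reporter units. Signal comes from capillary electrophoresis of labelled RT-PCR products, with DMSO as negative control.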

[4] = ATG_MRE_CIS: Attagene CIS-FACTORIAL HepG2 Assay for human Metal Responsive Element (MRE) (AID 2282954); conditions: HepG2 MRE cis-reporter transcription, Attagene multiplex; actives raise or lower the signal
How it was run: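 HepG2 cells transiently transfected with multiple cis-element reporter units measure endogenous MTF1-driven transcription. After 24 h compound exposure, reporter mRNA is quantified by RT-PCR with 6-FAM labelling, HpaI digestion and capillary electrophoresis; bidirectional fits versus DMSO.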

[5] = target: Paired box protein Pax-6 (Homo sapiens) (UniProt P26367); assay: ATG_Pax6_CIS: Attagene CIS-FACTORIAL HepG2 Assay for human Paired Box 6 (PAX6) (AID 2282956); conditions: HepG2 CIS-FACTORIAL PAX6 reporter transcription, RNA readout; actives raise or lower the signal
How it was run: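 After twenty-four hours of chemical exposure, transfected HepG2 cells are harvested for RNA. Cis-promoter reporter transcripts are amplified, fluorescently labelled and sized by capillary electrophoresis, with gain and loss of signal scored against DMSO.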

[6] = ATG_PXRE_CIS: Attagene CIS-FACTORIAL HepG2 Assay for human Pregnane X Receptor Element (PXRE) (AID 2282957); conditions: HepG2 Attagene CIS-FACTORIAL PXRE reporter, mRNA; actives raise or lower the signal
How it was run: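 Transiently transfected HepG2 cells were dosed and incubated for 24 h. RNA was then isolated, DNase-treated, reverse-transcribed and reporter sequences amplified. Labeled, HpaI-digested fragments were quantified by capillary electrophoresis against DMSO.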

[7] = ATG_RORE_CIS: Attagene CIS-FACTORIAL HepG2 Assay for human RAR-related Orphan Receptor Element (RORE) (AID 2282959); conditions: HepG2 Attagene cis-factorial RORE reporter, mRNA; actives raise or lower the signal
How it was run: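 HepG2 cells carrying transiently transfected cis-regulated reporter units; RORE-driven reporter mRNA quantified 24 h post-dosing by RT-PCR, 6-FAM primer extension, HpaI digestion and capillary electrophoresis. Bidirectional fit versus DMSO.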

[8] = ATG_Sox_CIS: Attagene CIS-FACTORIAL HepG2 Assay for human SRY-box transcription factor (SOX) (AID 2282960); conditions: HepG2 Attagene cis-factorial SOX reporter, mRNA; actives raise or lower the signal
How it was run: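 HepG2 cells transiently transfected with multiple cis-regulated reporter units, then dosed for 24 h. Reporter mRNA quantified by RT-PCR, fluorescent labelling, HpaI digestion and capillary electrophoresis; bidirectional fit versus DMSO.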

[9] = target: Transcription factor Sp1 (Homo sapiens) (UniProt P08047); assay: ATG_Sp1_CIS: Attagene CIS-FACTORIAL HepG2 Assay for human Specificity Protein 1 (Sp1) (AID 2282961); conditions: HepG2 Sp1 cis-reporter transcription, actives raise or lower the signal
How it was run: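 HepG2 cells transiently transfected with multiplexed cis-regulated reporter constructs, chemical exposure 24 h. Reporter mRNA quantified by RT-PCR with capillary electrophoresis; bidirectional fit relative to DMSO.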

[10] = ATG_SREBP_CIS: Attagene CIS-FACTORIAL HepG2 Assay for human Sterol Regulatory Element Binding (SREBP) (AID 2282962); conditions: HepG2 Attagene cis-factorial SREBP reporter, mRNA; actives raise or lower the signal
How it was run: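 Twenty-four hours after chemical dosing of transfected HepG2 cultures, reporter RNA was converted to cDNA, amplified, end-labelled with 6-FAM and resolved by capillary electrophoresis. Responses were fitted relative to DMSO.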

[11] = target: Signal transducer and activator of transcription 3 (Homo sapiens) (UniProt P40763); assay: ATG_STAT3_CIS: Attagene CIS-FACTORIAL HepG2 Assay for human Signal Transducer and Activator of Transcription 3 (STAT3) (AID 2282963); conditions: HepG2, Attagene cis-factorial STAT3 reporter transcription; actives raise or lower the signal
How it was run: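 HepG2 cells transiently transfected with cis-element-driven multiple reporter transcription units; after 24 h chemical exposure, reporter mRNA measured by RT-PCR, 6-FAM primer-extension labelling, HpaI digestion and capillary electrophoresis. Bidirectional fitting versus DMSO baseline.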

[12] = ATG_TA_CIS: Attagene CIS-FACTORIAL HepG2 Assay for human TA Basal Promoter (AID 2282964); conditions: HepG2 Attagene CIS-factorial TA basal promoter reporter; actives raise or lower the signal
How it was run: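 Cis-factorial format in HepG2: reporters report endogenous factors, not chimeric Gal4 fusions. After 24 h treatment, reporter transcripts were measured by RT-PCR-capillary electrophoresis fluorescence, analysed bidirectionally versus DMSO.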

[13] = ATG_TCF_b_cat_CIS: Attagene CIS-FACTORIAL HepG2 Assay for human T-Cell-Factor with beta-catenin (TCF/b-cat) (AID 2282965); conditions: HepG2 TCF/beta-catenin cis-reporter transcription, actives raise or lower the signal
How it was run: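 HepG2 cells transiently transfected with multiple cis-promoter-regulated reporter transcription units, so endogenous transcription factor activity is measured. Reporter mRNA read 24 hours after dosing by RT-PCR, fluorescent labelling and capillary electrophoresis; bidirectional fitting against DMSO.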

[14] = ATG_TAL_CIS: Attagene CIS-FACTORIAL HepG2 Assay for human TAL Basal Promoter (AID 2282966); conditions: HepG2 Attagene cis-factorial TAL promoter reporter; actives raise or lower the signal;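 further: background control endpoint measuring basal TAL promoter reporter mRNA not a specific factor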
How it was run: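 Readout: reporter mRNA, fluorescence by CE. System: HepG2, transient multi-reporter transfection, endogenous TF activity. Exposure: 24 h. Analysis: bidirectional, DMSO-normalized; background control.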

[15] = ATG_TGFb_CIS: Attagene CIS-FACTORIAL HepG2 Assay for human Transforming Growth Factor (TGF) (AID 2282967); conditions: HepG2 Attagene CIS TGFb reporter, mRNA transcription; actives raise or lower the signal
How it was run: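 Multiplexed cis-reporter HepG2 system, 24 h treatment; mRNA induction read by fluorescence after RT-PCR and CE; DMSO negative control, bidirectional curve fitting.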

[16] = ATG_VDRE_CIS: Attagene CIS-FACTORIAL HepG2 Assay for human Vitamin D Receptor Element (VDRE) (AID 2282968); conditions: HepG2 VDRE cis-reporter transcription, actives raise or lower the signal
How it was run: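 HepG2 cells transiently transfected with cis-element reporter units, dosed 24 h; reporter mRNA measured by RT-PCR, 6-FAM labeling, HpaI digestion and capillary electrophoresis. Activity fitted bidirectionally against DMSO baseline.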

[17] = ATG_PBREM_CIS: Attagene CIS-FACTORIAL HepG2 Assay for human Phenobarbital-responsive Enhancer Module (PBREM) (AID 2282955); conditions: HepG2 PBREM cis-reporter, Attagene multiplexed transcription; actives raise or lower the signal
How it was run: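 HepG2 cells transiently transfected with multiple cis-regulated reporter units measure endogenous transcription factor activity; 24 h compound exposure. Reporter mRNA quantified by RT-PCR, fluorescent labelling, HpaI digestion and capillary electrophoresis; bidirectional fit versus DMSO.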

[18] = ATG_PPRE_CIS: Attagene CIS-FACTORIAL HepG2 Assay for human Peroxisome Proliferator-activated Response Element (PPRE) (AID 2282958); conditions: HepG2 PPRE cis-element reporter, Attagene transcription factor profiling; actives raise or lower the signal
How it was run: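 HepG2 cells are transiently transfected with multiplexed cis-promoter reporter units to report endogenous PPAR activity. After 24 h dosing, reporter mRNA is read by RT-PCR and capillary electrophoresis. Fitting is bidirectional against DMSO.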

[19] = target: Nuclear receptor subfamily 1 group I member 3 (Homo sapiens) (UniProt Q14994); assay: ATG_CAR_TRANS: Attagene TRANS-FACTORIAL HepG2 Assay for human Constitutive Androstane Receptor (CAR) (AID 2282969; active means hit-call score of the fitted dose curve at least 0.9, where 1 is the maximum;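 further: activators raise reporter mRNA above DMSO so AC50 marks induction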); conditions: HepG2 Attagene TRANS-FACTORIAL CAR reporter
How it was run: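 HepG2 cells transiently transfected with multiplexed GAL4-UAS reporter units expressing chimeric NR-Gal4 proteins; compound exposure 24 h. Reporter mRNA measured by RT-PCR, 6-FAM labelling, HpaI digestion and capillary electrophoresis; gain-of-signal fitted against DMSO baseline.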

[20] = target: Estrogen receptor (Homo sapiens) (UniProt P03372); assay: ATG_ERa_TRANS: Attagene TRANS-FACTORIAL HepG2 Assay for human Estrogen Receptor alpha (ERa) (AID 2282970; active means hit-call score of the fitted dose curve at least 0.9, where 1 is the maximum); conditions: HepG2 Attagene TRANS ERa GAL4 reporter, mRNA
How it was run: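 Transactivation via ERa-Gal4 chimera in HepG2; 24 hour incubation; reporter mRNA detected by fluorescence RT-PCR and capillary electrophoresis.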

Measured: AC50

Heat shock factor protein 1 (Homo sapiens), sequence (Q00613 whole entry, looked up): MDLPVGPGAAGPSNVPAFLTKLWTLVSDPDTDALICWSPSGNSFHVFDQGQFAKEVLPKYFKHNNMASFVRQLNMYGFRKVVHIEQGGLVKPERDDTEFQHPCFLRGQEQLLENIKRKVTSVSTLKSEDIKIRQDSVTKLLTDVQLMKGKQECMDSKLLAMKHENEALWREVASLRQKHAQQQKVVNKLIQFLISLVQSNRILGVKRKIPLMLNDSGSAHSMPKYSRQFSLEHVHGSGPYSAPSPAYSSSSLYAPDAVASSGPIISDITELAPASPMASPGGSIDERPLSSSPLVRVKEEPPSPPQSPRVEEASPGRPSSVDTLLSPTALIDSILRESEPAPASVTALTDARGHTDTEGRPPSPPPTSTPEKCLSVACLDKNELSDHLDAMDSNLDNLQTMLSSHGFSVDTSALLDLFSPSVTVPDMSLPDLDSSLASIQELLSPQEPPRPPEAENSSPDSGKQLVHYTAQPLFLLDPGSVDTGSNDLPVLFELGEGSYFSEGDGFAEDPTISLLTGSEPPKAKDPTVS
Signal transducer and activator of transcription 3 (Homo sapiens), sequence (P40763 whole entry, looked up): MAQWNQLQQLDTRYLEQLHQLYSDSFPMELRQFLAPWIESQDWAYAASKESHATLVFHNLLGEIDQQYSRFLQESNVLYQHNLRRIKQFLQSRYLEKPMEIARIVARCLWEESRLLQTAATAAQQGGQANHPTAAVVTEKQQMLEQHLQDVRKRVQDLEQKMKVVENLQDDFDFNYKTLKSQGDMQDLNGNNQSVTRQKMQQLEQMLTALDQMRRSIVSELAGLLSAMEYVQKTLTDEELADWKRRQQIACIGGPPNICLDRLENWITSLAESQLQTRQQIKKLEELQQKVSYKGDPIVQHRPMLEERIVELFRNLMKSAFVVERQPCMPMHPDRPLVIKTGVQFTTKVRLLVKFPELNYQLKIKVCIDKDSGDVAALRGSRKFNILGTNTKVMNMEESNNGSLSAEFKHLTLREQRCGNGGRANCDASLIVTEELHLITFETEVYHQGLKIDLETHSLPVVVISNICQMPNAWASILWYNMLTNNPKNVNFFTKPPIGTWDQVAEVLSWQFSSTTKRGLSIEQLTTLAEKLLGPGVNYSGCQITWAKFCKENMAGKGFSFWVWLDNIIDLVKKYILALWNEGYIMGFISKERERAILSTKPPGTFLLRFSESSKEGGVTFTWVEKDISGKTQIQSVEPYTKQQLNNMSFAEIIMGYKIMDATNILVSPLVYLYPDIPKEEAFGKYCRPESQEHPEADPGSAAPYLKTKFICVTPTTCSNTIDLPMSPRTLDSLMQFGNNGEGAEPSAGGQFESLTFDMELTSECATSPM
Paired box protein Pax-6 (Homo sapiens), sequence (P26367 whole entry, looked up): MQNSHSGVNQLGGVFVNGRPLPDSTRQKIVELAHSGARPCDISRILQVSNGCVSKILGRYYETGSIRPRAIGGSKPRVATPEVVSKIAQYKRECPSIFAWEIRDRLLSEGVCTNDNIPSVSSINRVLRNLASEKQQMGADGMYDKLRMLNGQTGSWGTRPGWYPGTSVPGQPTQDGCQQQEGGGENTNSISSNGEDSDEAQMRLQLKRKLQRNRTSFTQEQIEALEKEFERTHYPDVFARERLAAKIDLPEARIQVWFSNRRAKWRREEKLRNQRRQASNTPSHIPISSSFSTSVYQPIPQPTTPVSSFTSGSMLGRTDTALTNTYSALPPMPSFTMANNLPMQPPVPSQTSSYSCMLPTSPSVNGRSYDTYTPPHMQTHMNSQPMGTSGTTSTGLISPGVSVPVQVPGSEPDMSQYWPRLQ
Hepatocyte nuclear factor 6 (Homo sapiens), sequence (Q9UBC0 whole entry, looked up, the tested form may be a part): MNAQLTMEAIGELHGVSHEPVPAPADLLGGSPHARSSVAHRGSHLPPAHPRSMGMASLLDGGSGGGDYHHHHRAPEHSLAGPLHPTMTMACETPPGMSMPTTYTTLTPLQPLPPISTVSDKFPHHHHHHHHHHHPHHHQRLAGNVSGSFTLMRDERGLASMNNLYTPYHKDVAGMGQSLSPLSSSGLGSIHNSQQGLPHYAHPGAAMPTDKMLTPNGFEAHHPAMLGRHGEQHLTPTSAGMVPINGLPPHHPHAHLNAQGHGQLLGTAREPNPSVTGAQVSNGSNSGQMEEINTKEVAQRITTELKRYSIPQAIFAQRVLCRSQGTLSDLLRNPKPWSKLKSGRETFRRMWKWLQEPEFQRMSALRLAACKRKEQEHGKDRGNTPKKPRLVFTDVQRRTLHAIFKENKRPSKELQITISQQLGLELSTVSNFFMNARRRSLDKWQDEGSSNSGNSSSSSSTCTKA
Transcription factor Sp1 (Homo sapiens), sequence (P08047 whole entry, looked up): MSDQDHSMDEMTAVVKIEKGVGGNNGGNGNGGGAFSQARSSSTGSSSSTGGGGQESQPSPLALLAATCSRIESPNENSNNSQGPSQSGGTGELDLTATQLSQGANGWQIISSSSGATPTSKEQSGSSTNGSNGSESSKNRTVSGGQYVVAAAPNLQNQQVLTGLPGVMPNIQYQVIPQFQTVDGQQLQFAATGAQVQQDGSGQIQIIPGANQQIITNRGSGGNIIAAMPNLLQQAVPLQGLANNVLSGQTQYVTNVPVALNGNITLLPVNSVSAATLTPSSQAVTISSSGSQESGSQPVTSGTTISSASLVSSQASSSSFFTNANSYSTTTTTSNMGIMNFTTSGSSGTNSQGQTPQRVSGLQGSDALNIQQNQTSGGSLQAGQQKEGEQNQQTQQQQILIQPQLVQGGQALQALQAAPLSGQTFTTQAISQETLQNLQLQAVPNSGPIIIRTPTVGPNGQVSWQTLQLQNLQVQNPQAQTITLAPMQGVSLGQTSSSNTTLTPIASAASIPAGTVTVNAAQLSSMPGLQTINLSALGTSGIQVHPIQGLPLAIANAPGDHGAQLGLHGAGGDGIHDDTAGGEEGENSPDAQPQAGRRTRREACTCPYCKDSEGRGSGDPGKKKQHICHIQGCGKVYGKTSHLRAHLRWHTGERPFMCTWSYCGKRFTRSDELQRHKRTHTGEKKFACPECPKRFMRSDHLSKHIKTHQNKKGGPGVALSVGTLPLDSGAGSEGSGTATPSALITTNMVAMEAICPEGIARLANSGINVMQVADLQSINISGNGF
Hypoxia-inducible factor 1-alpha (Homo sapiens), sequence (Q16665 whole entry, looked up): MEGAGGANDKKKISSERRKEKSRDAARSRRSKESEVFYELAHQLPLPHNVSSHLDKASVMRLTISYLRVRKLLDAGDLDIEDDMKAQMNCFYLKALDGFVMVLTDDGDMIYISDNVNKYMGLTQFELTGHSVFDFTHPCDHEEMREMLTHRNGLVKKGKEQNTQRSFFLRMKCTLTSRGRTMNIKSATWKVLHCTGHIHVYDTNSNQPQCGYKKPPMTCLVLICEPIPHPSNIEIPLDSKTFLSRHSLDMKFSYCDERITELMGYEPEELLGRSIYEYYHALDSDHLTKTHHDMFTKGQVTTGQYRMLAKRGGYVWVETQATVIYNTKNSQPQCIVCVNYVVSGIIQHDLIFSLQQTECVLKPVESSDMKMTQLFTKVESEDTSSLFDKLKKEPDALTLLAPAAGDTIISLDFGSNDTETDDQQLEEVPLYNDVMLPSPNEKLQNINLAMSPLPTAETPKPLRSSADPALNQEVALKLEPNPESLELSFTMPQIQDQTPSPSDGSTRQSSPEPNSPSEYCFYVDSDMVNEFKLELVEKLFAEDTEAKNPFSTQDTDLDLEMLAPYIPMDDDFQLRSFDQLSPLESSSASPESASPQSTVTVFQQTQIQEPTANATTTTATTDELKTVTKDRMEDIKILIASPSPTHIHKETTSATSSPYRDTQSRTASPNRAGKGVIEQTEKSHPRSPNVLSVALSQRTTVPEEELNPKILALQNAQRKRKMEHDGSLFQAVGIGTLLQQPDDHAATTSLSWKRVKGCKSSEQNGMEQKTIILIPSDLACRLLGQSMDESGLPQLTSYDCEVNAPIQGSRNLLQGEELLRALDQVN
Estrogen receptor (Homo sapiens), sequence (P03372 whole entry, looked up, the tested form may be a part): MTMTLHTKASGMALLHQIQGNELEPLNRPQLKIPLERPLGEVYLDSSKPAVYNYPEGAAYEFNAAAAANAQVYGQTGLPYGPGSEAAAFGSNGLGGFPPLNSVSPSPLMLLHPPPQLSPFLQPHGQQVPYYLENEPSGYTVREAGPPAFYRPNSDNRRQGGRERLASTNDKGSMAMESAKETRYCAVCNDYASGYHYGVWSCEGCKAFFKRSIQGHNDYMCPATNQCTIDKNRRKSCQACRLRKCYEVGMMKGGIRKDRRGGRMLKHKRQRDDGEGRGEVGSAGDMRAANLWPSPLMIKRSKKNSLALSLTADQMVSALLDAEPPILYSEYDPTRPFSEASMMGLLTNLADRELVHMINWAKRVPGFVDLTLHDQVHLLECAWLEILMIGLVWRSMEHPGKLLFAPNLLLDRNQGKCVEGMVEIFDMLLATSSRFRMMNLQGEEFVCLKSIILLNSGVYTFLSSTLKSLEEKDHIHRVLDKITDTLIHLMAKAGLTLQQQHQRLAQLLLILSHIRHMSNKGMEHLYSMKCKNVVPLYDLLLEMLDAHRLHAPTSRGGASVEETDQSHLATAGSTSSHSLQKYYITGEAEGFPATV
Nuclear receptor subfamily 1 group I member 3 (Homo sapiens), sequence (Q14994 whole entry, looked up, the tested form may be a part): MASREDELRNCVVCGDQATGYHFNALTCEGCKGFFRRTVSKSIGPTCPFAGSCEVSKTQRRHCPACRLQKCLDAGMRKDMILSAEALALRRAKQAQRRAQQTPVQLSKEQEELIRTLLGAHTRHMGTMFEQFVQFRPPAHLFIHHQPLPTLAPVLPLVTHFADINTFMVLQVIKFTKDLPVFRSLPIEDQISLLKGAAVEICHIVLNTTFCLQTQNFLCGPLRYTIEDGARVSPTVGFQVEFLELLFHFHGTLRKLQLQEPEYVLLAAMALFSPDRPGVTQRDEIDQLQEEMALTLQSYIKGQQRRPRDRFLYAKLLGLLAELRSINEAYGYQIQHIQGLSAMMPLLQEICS

COc1ccccc1N
inactive: [1] | [2] | [3] | [4] | [5] | [6] | [7] | [8] | [9] | [10] | [11] | [12] | [13] | [14] | [15]
active: [6] 59.1 µM

OCC(c1ccc(Cl)cc1)c1ccc(Cl)cc1
inactive: [5] | [7] | [8] | [11] | [13] | [14] | [15] | [16]
active: [1] 55.3 µM | [2] 56.6 µM | [3] 52.8 µM | [4] 58.9 µM | [6] 8.73 µM | [9] 53.2 µM | [10] 60.9 µM | [12] 60.7 µM

N#CCCC(Br)(C#N)CBr (stereo not given)
active: [2] 33.4 µM | [3] 62.9 µM | [5] 46.3 µM | [6] 33.4 µM | [8] 49.4 µM | [9] 49.2 µM | [13] 51 µM | [16] 43.9 µM
inactive: [1] | [17] | [18] | [7] | [10] | [11] | [12] | [14] | [15]

CNC(=O)N(C)c1nc2ccccc2s1
active: [6] 27.5 µM
inactive: [1] | [2] | [3] | [17] | [5] | [18] | [7] | [8] | [9] | [10] | [11] | [12] | [13] | [14] | [15] | [16]

CC1CC(=O)O1 (stereo not given)
active: [1] 88 µM
inactive: [2] | [3] | [4] | [5] | [6] | [18] | [7] | [8] | [9] | [10] | [11] | [13] | [14] | [15] | [16]

CC(C)[C@@H](Nc1ccc(C(F)(F)F)cc1Cl)C(=O)OC(C#N)c1cccc(Oc2ccccc2)c1 (stereo not given in full)
inactive: [1] | [2] | [3] | [5] | [18] | [7] | [8] | [9] | [10] | [11] | [12] | [13] | [14] | [15] | [19]
active: [17] 1.43 µM | [6] 0.693 µM | [16] 0.734 µM

O=NN1CCCCCC1
inactive: [1] | [2] | [3] | [4] | [5] | [7] | [8] | [9] | [10] | [11] | [12] | [13] | [14] | [15] | [16] | [20]
active: [6] 53 µM

O=NN1CCOCC1
inactive: [1] | [2] | [3] | [4] | [5] | [18] | [7] | [8] | [9] | [10] | [11] | [12] | [13] | [14] | [15] | [16] | [20]
active: [6] 69.6 µM

— PubChem BioAssay (EPA / NIEHS)
